Holding throughout (test): NCI-60 one-dose screen, 48 h (100 = growth as untreated, 0 = no growth, -100 = all killed)
Details in all cases: 10 µM unless noted

The test system of assay [1] is NCI-H23 lung.
The subject of assay [2] is NCI-H226 lung.
Assay [3] has as its system NCI-H322M lung.
The test system of assay [4] is NCI-H460 lung.
The test system of assay [5] is HOP-92 NSCLC.
Assay [6] has as its system NCI-H522 lung.
Assay [7] relates to A549/ATCC NSCLC.
Assay [8] has as its system 786-0 renal.
In assay [9] the test system is COLO 205 colon.
Assay [10] deals with DU-145 prostate.
The test system of assay [11] is K-562 leukemia.
The test system of assay [12] is MALME-3M melanoma.
Assay [13] concerns MDA-MB-231 breast.
Assay [14] concerns RXF 393 renal.
The test system of assay [15] is SF-268 CNS.
Assay [16] deals with SF-539 CNS.
The subject of assay [17] is UACC-257 melanoma.
The test system of assay [18] is M14 melanoma.
Assay [19] concerns SF-295 CNS.
The subject of assay [20] is HOP-62 NSCLC.

The panel holds about 83,000 compounds, 20% with a hit somewhere; the sample as a whole holds those more often.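 Cells were grown in 96-well plates and exposed to the test compound at a single concentration for 48 hours; results are reported as percent growth, with values below 10 considered active.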 A number with no mark means an inactive call. The source made the active and inactive calls.

Regarding `Cc1nnc2nc(N)[nH]n2c1=O`, the growth is 103% in assay [1]; 111% in assay [2]; 105% in assay [3]; 113% in [4]; 66.5% in assay [5]; 92.8% in [6]. Also, the growth in assay [7] is 99%; in [8], 98.8%; in [9] it was 121%; in assay [10], 104%; in [11] it was 101%; in [12], 93.9%. Further, the growth is 129% in assay [13]; 117% in assay [14]; 103% in assay [15]; 114% in assay [16]; 98.5% in assay [17]; 99.2% in assay [18].

For the compound `[B-][N+](CC)(CC)c1ccccc1`, the growth was 105% in [1]; 106% in assay [2]; 96.9% in assay [3]; 110% in assay [4]; 81.9% in assay [5]; 96.5% in assay [6]. In addition, the growth in [7] was 102%; in assay [8] it was 105%; in assay [9], 102%; in [10] it was 106%; in assay [11], 105%; in [12], 98.1%. The growth was 119% in assay [13]; 115% in assay [14]; 103% in assay [15]; 97% in assay [16]; 105% in assay [17]; 88.6% in assay [18].

As for `COc1ccc(-c2nc(Nc3ccc(-c4nc5ccccc5[nH]4)cc3)nc(N3CCOCC3)n2)cc1`, the growth in assay [1] is 11.3%; in assay [2], 17.1%; in assay [3] it was 27%; in assay [4], 0.132% (active); in assay [5], -6.57% (active); in assay [6], 11.9%. The growth in [7] is 11.2%; in assay [8], -60% (active); in [9], -43.7% (active); in assay [10], 38.5%; in assay [11], -22% (active); in assay [12], -65.7% (active). The growth in assay [13] is 5.74% (active); in assay [14] it was -67.5% (active); in assay [15], 34.1%; in [19], -63.5% (active); in assay [16] it was 0.307% (active); in assay [18], -7.64% (active).

With `Cc1ccsc1-c1ccc2c(c1)COC2(CCCN(C)C)c1ccc(F)cc1` (centres undefined), the growth in assay [1] is 70.6%; in assay [2], 93%; in assay [3], 68.5%; in assay [4], 10.3%; in assay [5] it was 41.6%; in assay [6] it was 55.1%. The growth in [7] is 45.9%; in assay [8] it was 63.8%; in assay [9], -43.9% (active); in assay [10], 60%; in assay [11], 1.22% (active); in assay [12] it was -14% (active). Further, the growth in assay [13] was 51.1%; in [14] it was 28.2%; in [15], 65.2%; in assay [19], 57.1%; in assay [16], 67%; in [17] it was -10.5% (active). Also, the growth in [18] is -57.5% (active).

Turning to `COC(=O)[C@]12CC[C@@H](C)[C@H](C)[C@@H]1C1=CC(=O)[C@@H]3[C@@]4(C)C[C@@H](OC(C)=O)[C@H](OC(C)=O)[C@@](C)(COC(C)=O)[C@@H]4C(=O)C[C@@]3(C)[C@]1(C)CC2`, the growth was 45.4% in assay [1]; 41.8% in assay [2]; 82.6% in [3]; 58.2% in assay [20]; 32.4% in assay [4]; 18.1% in assay [5]. Further, the growth in assay [6] was 47.6%; in [7] it was 42.5%; in [8], 68.5%; in [9], 39.5%; in assay [10], 73%; in [12], 44.6%. The growth in assay [13] is 41.6%; in assay [14], 64.5%; in [15], 73.8%; in assay [19], 51.6%; in assay [16] it was 72.3%; in assay [18], 29.5%.

Regarding `NC(=O)NCC1CCCCC1`, the growth is 90.7% in assay [1]; 102% in assay [2]; 104% in [3]; 105% in [4]; 114% in assay [5]; 93.3% in [6]. Moreover, the growth is 109% in assay [7]; 101% in assay [8]; 111% in [9]; 104% in assay [10]; 102% in assay [11]; 99.3% in [12]. The growth in [13] was 108%; in assay [14], 101%; in assay [15] it was 99.1%; in [19], 93.1%; in assay [16], 91.4%.

Regarding `COc1ccc(-c2nc3ncccn3c2-c2nc3ccc(Br)cc3[nH]2)cc1`, the growth is 98.4% in [1]; 93.5% in [2]; 94.3% in assay [3]; 90.1% in assay [4]; 77.1% in assay [5]; 69.7% in assay [6]. In addition, the growth in assay [7] was 84.9%; in assay [8], 98.1%; in assay [9], 104%; in assay [10], 94.1%; in assay [11], 63.5%; in [12], 81.3%. The growth is 72.9% in assay [13]; 74.1% in assay [14]; 99.6% in assay [15]; 82.8% in assay [16]; 92.6% in assay [17]; 90.5% in assay [18].

On to `CC1(C)C(=O)CC[C@]2(C)[C@H]3C(=O)C=C4[C@@H]5C[C@@](C)(C(=O)NCCNCCN)CC[C@]5(C)CC[C@@]4(C)[C@]3(C)CC[C@@H]12`, for which the growth in assay [1] is 98.4%; in assay [2], 96.8%; in [3] it was 108%; in assay [4] it was 99.2%; in assay [5] it was 66.2%; in assay [6], 111%. Moreover, the growth was 97.6% in assay [7]; 99.9% in assay [8]; 108% in assay [9]; 102% in assay [10]; 86.6% in assay [11]; 92.2% in assay [12]. In addition, the growth in [13] is 102%; in assay [14], 103%; in assay [15] it was 83.9%; in assay [19], 101%; in assay [16], 98.7%; in assay [17], 101%. The growth in [18] is 90.6%.

For the compound `Fc1ccc(Nc2ccc3c(OCCCN4CCOCC4)cccc3n2)cc1F`, the growth in assay [1] is 79%; in assay [2], 64.6%; in assay [3], 73.3%; in [4] it was 55.7%; in [5], 63.9%; in assay [6], 83.8%. In addition, the growth in [7] was 75.4%; in assay [8], 74%; in assay [9] it was -7.44% (active); in [10], 76.9%; in assay [11], 1.64% (active); in assay [12], 70.3%. Further, the growth in assay [13] was 29.8%; in assay [14] it was 80.5%; in assay [15] it was 71.3%; in [19], 78.3%; in [16] it was 52.2%; in assay [17], 94%. In assay [18], the growth is 69.2%.

The values are drawn from PubChem BioAssay (NCI).
